Hits are enriched below; roughly 2.4% of the tested compounds scored in any of these assays.
D2 PAM-1: positive allosteric modulators of human D2 dopamine receptor | HEK293 T-REx D2, calcium flux, EC20 dopamine potentiation | potentiation, % at 10 µM | hit rate 0.34% among 340,000;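 active means potentiation over 3 SD above the plate norm, cut at about 30% in these data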; further: 0% is about no effect
Target sequence (P14416 whole entry, looked up): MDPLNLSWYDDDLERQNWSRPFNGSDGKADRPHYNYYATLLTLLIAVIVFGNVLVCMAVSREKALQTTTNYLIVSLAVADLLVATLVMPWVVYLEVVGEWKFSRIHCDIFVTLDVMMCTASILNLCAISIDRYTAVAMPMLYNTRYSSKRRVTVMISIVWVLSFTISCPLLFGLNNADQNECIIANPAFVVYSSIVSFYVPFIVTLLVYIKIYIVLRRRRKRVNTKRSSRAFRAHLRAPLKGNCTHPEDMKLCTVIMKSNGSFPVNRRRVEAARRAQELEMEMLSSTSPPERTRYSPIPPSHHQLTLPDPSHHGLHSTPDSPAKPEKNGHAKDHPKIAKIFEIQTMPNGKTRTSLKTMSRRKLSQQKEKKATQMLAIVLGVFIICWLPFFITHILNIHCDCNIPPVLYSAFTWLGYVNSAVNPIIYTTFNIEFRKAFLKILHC
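Potentiation of an EC20 dopamine calcium response is measured in a force-coupled, tetracycline-inducible Hek293 Trex D2 line. Compound-only kinetic reads over 180 s flag agonists before dopamine addition.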
D2 ag-1: agonists of human D2 dopamine receptor; P14416; HEK293 T-REx D2 cells, calcium flux agonist mode; activation, % at 2 µM; hit rate 0.53% among 340,000;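 active means activation over 3 SD above normal in the single-dose calcium agonist read, cut at about 30% in these data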; further: 0% is about no effect
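Calcium-flux readout, 1 cycle/sec over 180 s following compound pin transfer, in inducible HEK293 Trex D2 cells (force-coupled); dopamine controls included. Positive calcium responses during this window marked compounds as potential agonists.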
D2 antagonist: antagonists of human D2 dopamine receptor | AID 485344 | HEK293 TREx D2 cells, calcium flux, dopamine EC80 | hit rate 2% among 340,000 | P14416 | inhibition, % at 10 µM; in the data active means inhibition above about 30%; inactive means below that, where a call was filed; further: 0% is about no effect
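Antagonism is scored as inhibition of an EC80 dopamine-evoked calcium signal in a force-coupled, tetracycline-inducible HEK293 T-REx D2 line, with compound present 180 s before agonist.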
D2 ag-2: agonists of human D2 dopamine receptor (beta-arrestin) | P14416 | hit rate 0.084% among 360,000 | activation, % (no concentration beside the values) | AID 624465 | DiscoveRx PathHunter D2 beta-arrestin, luminescence, 90 min; 100% = 57 uM dopamine signal; in the data active means activation above about 40%; inconclusive means between about 15% and that limit
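Agonist mode: compounds alone added to overnight-plated D2 PathHunter cells for 90 min at 37 C, with 57 uM final dopamine (EC100) defining full response. Beta-arrestin recruitment detected by chemiluminescent reagent, read after 1 h at ambient temperature.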
D2 PAM-2: human D2 receptor positive allosteric modulation; AID 624464; potentiation, % (concentration not given with the values); DiscoveRx D2 beta-arrestin cells, luminescence, 90 min; 100% = 57 uM dopamine signal; hit rate 0.23% among 360,000; in the data active means potentiation above about 50%; inconclusive means mostly about 30% to 49%
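PathHunter D2 cells, attached overnight at 37 deg C, received compound in DMSO plus dopamine at EC20 (50 nM final) for 90 min at 37 deg C. Beta-arrestin recruitment was read as luminescence after 1 h with detection reagent at ambient temperature.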
Starred values were filed as active, the others as inactive; ? = inconclusive; · = not tested or not shown; ! = not active in a repeat.

SMILES	D2 PAM-1	D2 ag-1	D2 antagonist	D2 ag-2	D2 PAM-2
CCCn1cc(S(=O)(=O)CC(=O)NC2CCCCC2)c2ccccc21	-12	0	51*	0	-24
Cc1cccc(CNc2ccc(C(CC(N)=O)NC(=O)Cc3cccc4ccccc34)cc2[N+](=O)[O-])c1 (stereo unspecified)	2	-1	34*	-4	-4
CCN(CC)CCOC(=O)c1ccc(NC(=O)CCCN2C(=O)/C(=C/c3cccs3)SC2=S)cc1	-26	-1	49*	-2	-43
CCN(CC)S(=O)(=O)c1ccc2c(c1)nc(SCC(=O)NC1CC1)n2-c1ccccc1OC	·	1	51*	-2	-5
O=C(NC(=S)N1CCOCC1)C12CCC3CC(CC(C3)C1)C2	31*	-1	-16	-4	-5
FC(F)(F)c1ccc(N2CCN(Cc3ccc4c(c3)OCO4)CC2)nc1	-24	-1	-13	-5	-37
CCCn1c(SCC(=O)c2ccc3c(c2)OCCO3)n[nH]c1=O	-4	3	-16	1	-19
C=Cc1ccc(Cn2ccn(-c3ccc(F)c(F)c3)c(=O)c2=O)cc1	7	1	·	·	·
CCc1nc(SC)ncc1C(=O)NCc1cccc(Br)c1	4	-3	·	·	·
NC(=O)C1=C[C@H](c2ccc3c(c2)OCO3)C[C@H](OCc2ccc(CO)cc2)O1	-7	0	33*	1	-8
Cc1ccc(C(=O)N2CCCC(CCC(=O)N3CCN(c4ccccn4)CC3)C2)cn1 (stereo unspecified)	6	0	-3	-5	75*
Cc1ccc(CCNC(=O)c2cn(C)c3ccc(S(=O)(=O)N(C)C4CCCCC4)cc3c2=O)cc1	-2	0	·	·	·
Cc1cccc(NC(=O)Cn2cnc3sc(C)c(S(=O)(=O)N4CCC(C)CC4)c3c2=O)n1	22	-1	32*	3	2
CCC(=O)N1c2ccc(S(=O)(=O)CCC(=O)N3CCN(c4ccc(F)cc4)CC3)cc2CC1C (stereo unspecified)	-2	0	·	·	·
COC(=O)c1cc2oc3ccccc3c2n1Cc1nc(-c2cccc(C)c2)oc1C	-13	0	·	·	·
Cc1ccc(Cl)cc1NS(=O)(=O)c1ccc2oc(=O)c3ncn(C)c3c2c1	5	·	·	·	·
COc1ccc(Cl)cc1C(=O)NNC(=O)COC(=O)CCN=C1NS(=O)(=O)c2ccccc21	-1	-1	30*	-20	-53
COc1ccc(C(CNC(=O)C(C)(C)Oc2ccc(Cl)cc2)N2CCCCC2)cc1 (stereo unspecified)	-30	-1	86*	-3	-45
O=C(COC(=O)CCNS(=O)(=O)c1ccccc1)NC(=O)Cc1ccccc1	-10	0	37*	5	0
COc1ccccc1N1CCN(C(=O)c2ccc(Nc3nc4ccccc4n4nnnc34)cc2)CC1	3	2	·	·	·
COc1cc(CC(NC(C)=O)C(=O)NC2CCN(C(=O)C3CC3)CC2)cc(OC)c1 (stereo unspecified)	7	0	33*	-5	-11
O=C(Cn1nc(C(F)(F)F)c2c1CCCC2)Nc1ccc2c(c1)OCO2	32*	1	-6	-4	-12
COc1ccc(Nc2c3c(nc4nncn24)CCC3)cc1Cl	-4	0	·	·	·
CC1=CS/C(=C(/C#N)C(=O)NCc2ccco2)N1c1ccccc1	0	0	31*	-5	-7
O=C(O)c1ccc(-c2ccc(/C=c3/sc4nc5ccccc5n4c3=O)o2)cc1Cl	-2	48*	34*	-2	-3
SMILES	D2 PAM-1	D2 ag-1	D2 antagonist	D2 ag-2	D2 PAM-2
Cc1ccc(-c2noc(CN(C3CCCCC3)S(=O)(=O)c3ccc(F)cc3)n2)cc1	-12	·	·	·	·
CCCC(=O)OCc1cnc(C)c2oc(=O)c(C(=O)Nc3cccc(C(F)(F)F)c3)cc12	2	1	·	·	·
COc1cc(/C=C/c2nc(C#N)c(NC3CCCCC3)o2)cc(OC)c1OC	3	-1	·	·	·
Cc1ccc(-n2nc3c(N4CCC(C(=O)NCCC(C)C)CC4)nnc(C)c3c2C)cc1	4	0	·	·	·
NC(=O)c1noc(C(=O)N(CC(=O)NC2CCCC2)Cc2ccc3c(c2)OCO3)c1N	-3	1	37*	-1	-10
COc1ccc(N(Cc2cc3cc(OC)ccc3[nH]c2=O)S(=O)(=O)c2ccc(NC(C)=O)cc2)cc1	-20	0	-7	2	50*
CCOc1ccc2nc(N3CCCC(C(=O)Nc4ccc(Br)c(C)c4)C3)sc2c1 (stereo unspecified)	-3	0	·	·	·
C/C(=N\NC(=O)c1ccc(C)cc1C)c1ccc2c(c1)Nc1ccccc1S2	-2	1	0	?	78*
COc1ccc(OC)c(NC(=O)Nc2ccc(Cl)cc2)c1	-25	-2	46*	-1	-27
COc1ccccc1N1CCN(CCN(C(=O)c2ccc(F)cc2)c2ccccn2)CC1	-20	1	61*	-3	-35
Cc1cc(NC(=O)CCC(=O)N(C2CC2)C2(C(=O)NC3CCCC3)CCC(C)CC2)no1 (stereo unspecified)	-2	0	37*	-3	-6
CCC1COCCS(=O)(=O)N1Cc1cccc(Cl)c1 (stereo unspecified)	4	0	47*	-2	-5
CC(C)Cc1nn2c(=O)cc(COC(=O)c3ccccc3NC(=O)c3ccccc3)nc2s1	5	·	·	·	·
COc1ccc(-n2c(=O)c3c4c(sc3n(Cc3ccc(C(C)(C)C)cc3)c2=O)CCC4)c(OC)c1	-4	0	·	·	·
Cc1ccc(NC(=O)CN(C)C(=O)c2cccc(S(=O)(=O)NCc3ccccc3)c2)cc1	-2	0	46*	-3	-38
CCCSc1nnc2n(C)c(=O)c3c4c(sc3n12)CCC4	13	4	40*	-6	11
COc1ccc(-c2cc(C#N)nc(N3CCN(C)CC3)n2)cc1	-21	-4	55*	-4	-20
Cc1c(C(=O)N2CC3(CC(c4cccc(NC(=O)[C@H]5CCC(=O)N5)c4)=NO3)C[C@@H]2C(N)=O)cc([N+](=O)[O-])cc1[N+](=O)[O-] (stereo partly specified)	1	0	-10	7	74*
C=C1CCN([C@@H](CC(C)C)C(=O)N2CCOCC2)S(=O)(=O)c2ccccc21	·	·	·	-1	-10
CC(=O)c1ccc(N2CCN(C(=O)c3cccc(Oc4ccccc4)c3)CC2)cc1	-5	1	35*	7	-2
NNC(=O)CN1C(CN2CCOCC2)=Nc2ccc(Br)cc2C1c1ccccc1 (stereo unspecified)	-24	1	83*	0	-13
CCN1CCN(c2c(S(=O)(=O)c3ccc(C)c(C)c3)cnc3ccc(F)cc23)CC1	-21	-1	37*	-5	-12
Cc1cc(Br)ccc1NC(=O)CNC(=O)COc1ccccc1C	-14	0	32*	-5	-13
COc1ccc(-n2cnc3cc(C(=O)NCCC4=CCCCC4)ccc32)cc1	5	1	·	·	·

Screening results (PubChem)
